Screen size: about 220,000 compounds; about 770 (0.35%) were called active. Roughly 15% stayed inconclusive and do not appear here. This excerpt belongs to a sample that is enriched for actives. A number with no mark means an inactive call. No stated cut-off is given here; in the data, active means binding response below about 49% or above about 150%; inconclusive means no clear call, values can overlap the other calls; inactive means in between.
The compounds below were run against Guanine nucleotide-binding protein G(o) subunit alpha (Homo sapiens) (UniProt P09471) (assay: RGS7-Galphao binding modulators, primary screen, biochemical, multiplexed bead flow cytometry (AID 1439;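 further: fluorescent Galphao held in activated GDP-AlF4 state binding bead-coupled RGS7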)). Conditions: at 10 µM, actives lie on both sides.
Guanine nucleotide-binding protein G(o) subunit alpha (Homo sapiens), sequence (P09471 whole entry, looked up): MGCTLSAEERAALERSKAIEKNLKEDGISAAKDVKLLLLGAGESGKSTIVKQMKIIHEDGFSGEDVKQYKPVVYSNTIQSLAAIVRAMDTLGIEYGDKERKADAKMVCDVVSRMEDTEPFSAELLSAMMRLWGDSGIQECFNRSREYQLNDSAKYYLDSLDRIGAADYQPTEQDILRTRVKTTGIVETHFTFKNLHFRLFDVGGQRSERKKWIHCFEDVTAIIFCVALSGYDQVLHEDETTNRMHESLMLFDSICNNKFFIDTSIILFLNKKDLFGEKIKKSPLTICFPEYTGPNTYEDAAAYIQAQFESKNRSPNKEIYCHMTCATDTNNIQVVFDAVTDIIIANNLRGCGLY
Work on CC(C)CC(CC(C)C)=NNC(=O)c1ccc(CSc2nncn2C)cc1 yielded a binding response (% of control) of 99.5%. NC(=O)C1(N2CCCCC2)CCN(C(=S)Nc2ccc(Cl)cc2)CC1 gave a binding response (% of control) of 108%. N#Cc1nc(-c2ccc(OCc3ccccc3)cc2)oc1NCCCN1CCOCC1 showed a binding response (% of control) of 97.2%. With Cc1ccc(NC(=O)c2cccnc2C(=O)Nc2ccc(C)cc2)cc1 the binding response (% of control) was 106%. O=C(Nc1ccc(-n2ccnc2P(=O)(O)c2ccccc2)cc1)c1ccccc1Br was tested, and the binding response (% of control) was 152% (active). Work on COCCN(CCOC)S(=O)(=O)c1ccc(/C(O)=C(\C#N)c2nc3ccccc3[nH]2)cc1 yielded a binding response (% of control) of 104%. In the case of O=C(CSc1ccc2nnc(-c3ccccc3)n2n1)N1CCCc2ccccc21, the binding response (% of control) was 207% (active). For CCCCOC(=O)Cn1c(=N)n(CCN(CC)CC)c2ccccc21, the binding response (% of control) was 165% (active). Work on Cc1ccc2[nH]c(=O)c(CN(CC3COCCO3)C(=O)Nc3ccccc3C)cc2c1 (stereo unspecified) yielded a binding response (% of control) of 102%. For C=CCN1C2CCCC1CC(NC(=S)Nc1cccc(OC)c1)C2 (stereo unspecified), the binding response (% of control) was 102%. For Clc1cccc(-c2nc(NCC3CCCO3)c3ccccc3n2)c1 (stereo unspecified), the binding response (% of control) was 99.5%. In the case of C=CCn1c(=NC(=O)c2cccs2)sc2cc(NC(C)=O)ccc21, the binding response (% of control) was 152% (active). For Cc1cccc2c1N(CCOc1ccccc1)C(=O)C2=O, the binding response (% of control) was 86.4%. For N#Cc1nc(Cc2ccccc2)oc1NCCc1ccccc1, the binding response (% of control) was 102%. O=C(Cc1c[nH]c2ccccc12)OCCOC(=O)Cc1c[nH]c2ccccc12 was tested, and the binding response (% of control) was 95%. Cn1c(CCN2CCCCCC2)nc2cc(NC(=O)Nc3ccccc3)ccc21 showed a binding response (% of control) of 106%. Work on COc1cc(OC)nc(NC(=O)CCl)n1 yielded a binding response (% of control) of 100%. Cc1cc(NC(=O)COc2ccc(Cl)cc2Cl)n(CCC#N)n1 showed a binding response (% of control) of 93.9%. With Cc1c(CN2CCCC(C(=O)c3cccc(Cl)c3)C2)c(=O)n(-c2ccccc2)n1C (stereo unspecified) the binding response (% of control) was 230% (active). In the case of O=C(CN1CCCCC1)N1c2ccccc2Sc2ccc(C(F)(F)F)cc21, the binding response (% of control) was 27.5% [inhibitor] (active). Work on Cc1c(C(=O)Nc2ccccc2)sc2nc3n(c(=O)c12)CCCCC3 yielded a binding response (% of control) of 94.2%. COc1ccc(Br)cc1/C=N/NC(=O)c1cccc(S(=O)(=O)N2CCOCC2)c1 was tested, and the binding response (% of control) was 112%. In the case of CC(=O)NC(Cc1ccc(F)c(F)c1)C(=O)NC1CCN(C(=O)c2ccc(C)cc2)CC1 (stereo unspecified), the binding response (% of control) was 95.6%. COc1ccccc1C(=O)n1nc(-c2ccccc2)nc1N was tested, and the binding response (% of control) was 100%. With COc1ccc(OC)c(/C=N/NC(=O)CSc2nnc(C)n2-c2ccccc2)c1 the binding response (% of control) was 105%. With CCOC(=O)c1ccc(N2C(=O)CC(N3CCN(C(=O)c4ccccc4)CC3)C2=O)cc1 (stereo unspecified) the binding response (% of control) was 99.4%. Compound COc1ccc(C2CC(c3ccccc3)Nc3ncnn32)cc1 (stereo unspecified) has a binding response (% of control) of 93.2%. With CC1=CC=CC2=N/C(=N\S(=O)(=O)c3ccc(F)cc3F)c3ccccc3CN12 the binding response (% of control) was 101%. CCOc1ccc(S(=O)(=O)Nc2nccs2)cc1 showed a binding response (% of control) of 101%. Compound Cc1ccc(CN2CCN(Cc3ccccc3-c3ccco3)CC2CCO)o1 (stereo unspecified) has a binding response (% of control) of 90.6%. Compound COc1ccc(C(=O)CSc2nc(C)cc(C)n2)cc1[N+](=O)[O-] has a binding response (% of control) of 103%.

— PubChem BioAssay AID1439 (NMMLSC, 2008)
